EPAC2 antagonist – blocks human EPAC2 exchange factor. Potency, µM (highest dose often 114 µM), actives largely listed as inhibitors. 360,000 tested, 0.18% active. AID 720708. EPAC2 GEF exchange of Rap1B-BODIPY-GDP, fluorescence. Q8WZA2; also: nearly all actives have a fitted effect of over 45% in size
Target sequence (Q8WZA2 whole entry, looked up): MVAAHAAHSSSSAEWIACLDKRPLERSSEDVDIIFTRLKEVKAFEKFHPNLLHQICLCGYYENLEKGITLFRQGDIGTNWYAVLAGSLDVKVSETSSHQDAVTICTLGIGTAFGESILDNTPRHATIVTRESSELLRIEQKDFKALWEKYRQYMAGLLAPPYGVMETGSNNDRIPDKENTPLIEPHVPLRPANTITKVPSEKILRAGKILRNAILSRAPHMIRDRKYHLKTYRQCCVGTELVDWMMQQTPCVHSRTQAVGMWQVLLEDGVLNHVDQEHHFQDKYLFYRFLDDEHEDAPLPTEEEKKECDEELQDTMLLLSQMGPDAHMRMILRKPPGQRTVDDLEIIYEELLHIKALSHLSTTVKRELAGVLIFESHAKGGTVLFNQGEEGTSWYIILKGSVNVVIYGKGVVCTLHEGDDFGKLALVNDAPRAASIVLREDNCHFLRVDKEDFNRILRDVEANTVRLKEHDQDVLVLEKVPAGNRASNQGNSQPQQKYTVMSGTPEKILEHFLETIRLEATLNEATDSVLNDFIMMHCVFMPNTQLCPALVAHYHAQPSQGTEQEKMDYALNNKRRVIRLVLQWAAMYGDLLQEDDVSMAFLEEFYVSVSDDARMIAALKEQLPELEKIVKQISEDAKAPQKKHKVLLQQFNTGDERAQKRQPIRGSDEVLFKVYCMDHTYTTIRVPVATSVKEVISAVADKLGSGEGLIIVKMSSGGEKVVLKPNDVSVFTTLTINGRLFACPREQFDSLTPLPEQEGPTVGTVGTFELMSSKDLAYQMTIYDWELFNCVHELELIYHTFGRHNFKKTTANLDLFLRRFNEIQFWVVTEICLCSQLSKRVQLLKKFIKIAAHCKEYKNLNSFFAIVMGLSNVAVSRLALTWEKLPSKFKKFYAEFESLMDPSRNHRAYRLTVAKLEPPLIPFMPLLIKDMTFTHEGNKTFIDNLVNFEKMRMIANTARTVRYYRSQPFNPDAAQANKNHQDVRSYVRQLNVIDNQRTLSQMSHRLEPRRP
EPAC1 antagonist – antagonists of human EPAC1; 360,000 tested, 0.14% active; O95398; Potency, µM (top dose mostly 115 µM), hits mostly inhibitors; EPAC1 GEF assay, Rap1b-BODIPY-GDP exchange fluorescence; also: nearly all actives have a fitted effect of over 50% in size
EPAC2 agonist – agonists of human EPAC2 (RAPGEF4); Q8WZA2; EPAC2 activation, biochemical qHTS; response scale: 100% = 6.5 mM cAMP response; Potency, µM (titrated, usually from 154 µM), hits mostly activators; 360,000 tested, 0.079% active; AID 720711; also: nearly all actives have a fitted effect of over 50% in size
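Fluorescence exchange assay: 100 nM EPAC2 with 250 nM RAP1B-BODIPY-GDP and 50 uM GDP; compounds tested as a concentration-titration series (qHTS). Loss of Rap1-bound BODIPY-GDP fluorescence read at 480/540 nm; data normalized to 6.5 mM cAMP.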
USP1-UAF1 inh – blocks the human USP1/UAF1 deubiquitinase complex | Potency, µM (series often up to 57.1 µM), hits mostly inhibitors | O94782 | 390,000 tested, 0.23% active | recombinant USP1/UAF1, Ub-Rhodamine cleavage fluorescence; also: nearly all actives have a fitted effect of over 60% in size
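In this screen, compounds sit with the deubiquitinase complex (1nM) for 15 min at room temperature before Ub-Rho is added at 150nM final. Fluorescence rise is then followed for 6 reads every 60 seconds.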
EPAC1 agonist – activates human EPAC1 exchange factor; EPAC1 agonist qHTS, biochemical assay; response scale: 100% = response to 6.5 mM cAMP; Potency, µM (series often up to 154 µM), most hits filed as activators; 360,000 tested, 0.073% active; also: nearly all actives have a fitted effect of over 60% in size
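Nucleotide exchange by EPAC1 (100 nM) on Rap1B–BODIPY-GDP (250 nM) in the presence of 50 uM GDP is tracked fluorescently at 480/540 nm over 30 min. Signals are normalized to a 6.5 mM cAMP control.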
ALOX12 inh – inhibitors of human 12S-lipoxygenase ALOX12; purified 12hLO, xylenol orange hydroperoxide absorbance; 580,000 tested, 1.1% active; P18054; Potency, µM (titrated, usually from 108 µM), actives largely listed as inhibitors
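Purified human 12hLO (150 nM final) in 25 mM Hepes, 0.01% Triton X-100, pH 7.0 was preincubated 15 min at room temperature with compound. Then 40 uM arachidonic acid was added, 30 min. Hydroperoxide was read by Fe-XO absorbance ratio 573/405 nm.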
Hits are given with their value; 0 = inactive; ? = inconclusive; - = no result given; [ ] = dose if it differs, or a comment. Shown are actives, neighbours in structure and some others; about 1.3% of the full set was active somewhere. Calls follow the shape of the dose curve; as a rule, active = well fitted curve in the direction sought with a large enough effect; inconclusive = small, poorly fitted or top-dose-only effect, or another doubt; inactive = no such curve, though single readings can be large; an effect the other way counts as inactive or inconclusive.

SMILES	EPAC2 antagonist	EPAC1 antagonist	EPAC2 agonist	USP1-UAF1 inh	EPAC1 agonist	ALOX12 inh
Cc1ccc(C2C(C(=O)c3cccs3)=C(O)C(=O)N2c2nncs2)cc1 (centres undefined)	-	-	-	-	-	2.2µM
Cc1onc(-c2c(Cl)cccc2Cl)c1COC(=O)c1ccc([N+](=O)[O-])cc1	0	0	0	?	0	0
O=C(COC(=O)c1cc(=O)c2ccccc2o1)Nc1ccc(F)c(F)c1	-	-	-	-	-	0
Cn1c(-c2ccc(Br)cc2)cnc1NCc1ccc(C#N)cc1	0	0	0	0	0	2.5µM
CC1=C(C(=O)OCc2ccccc2)C(c2ccc([N+](=O)[O-])cc2)NC(=O)N1C (centres undefined)	0	0	0	0	0	0
Clc1ccccc1-c1cncnc1NCc1cccs1	-	-	-	-	-	35.5µM
CC[n+]1c(/C=C2\Sc3ccccc3N2C)ccc2cccc(C)c21	0	?	0	0	0	45µM
Cc1ccccc1NC(=S)NCCc1ccccc1	0	0	0	0	0	?
C=C(C)CSC1=C(C#N)C(c2ccccc2Cl)CC(=O)N1 (centres undefined)	0	0	0	0	0	22.4µM
CC1=C(C(=O)OCc2ccccc2)C(c2ccccc2[N+](=O)[O-])NC(=O)N1C (centres undefined)	0	0	0	0	0	15.8µM
CCn1cc(CN(C)C(=O)c2cc(-c3ccc(OC)cc3)cn2CC)c(C)n1	-	-	-	-	-	0
CC(=O)Nc1ccc2[nH]cc(C(C(=O)O)N3CCN(c4nc5c(cc4C#N)CCCC5)CC3)c2c1 (centres undefined)	-	-	-	-	-	0
N#Cc1cccc(/C=C2\CSc3ccccc3C2=O)c1	-	-	-	-	-	40µM
O=c1oc2ccccc2c(NC2CCCCC2)c1NS(=O)(=O)c1ccc(Br)s1	-	-	-	-	-	0
O=Cc1ccc(-c2cccs2)s1	0	0	0	0	0	0
CCOC(=O)C(C)N1C(=O)S/C(=C/c2cn(C)c3ccccc23)C1=O (centres undefined)	-	-	-	-	-	0
O=C(Nc1ccc2oc(-c3ccccc3)nc2c1)c1cccnc1	0	0	0	0	0	0
O=C(NC(=S)NC1CCCC1)c1ccccc1	0	0	0	0	0	13µM
CC1(Cc2ccc(Cl)cc2)C(=O)Nc2ccc(-c3cccnc3)cc21 (centres undefined)	50µM	0	0	-	0	0
COc1ccccc1CNS(=O)(=O)c1cc(-c2cc(C(F)(F)F)on2)ccc1C	-	-	-	-	-	0
CC1(Cc2cccc(F)c2)C(=O)Nc2ccc(-c3cccnc3)cc21 (centres undefined)	?	0	0	-	0	0
C=CCOc1ccc(/C=C2/C(=O)ON=C2C)cc1OC	0	0	0	0	0	18µM
CCOc1ccc(-n2cnc3scc(-c4ccc(OC)c(OC)c4)c3c2=O)cc1	50.1µM	0	0	0	0	0
CSc1ccc(/C=N/Nc2ccc(Cl)c(C(=O)O)c2)cc1	0	0	0	0	0	?
Cc1cn2c3c(=O)[nH]c(=O)n(C)c3nc2n1CCNc1cccc(Cl)c1	-	-	-	-	-	0
SMILES	EPAC2 antagonist	EPAC1 antagonist	EPAC2 agonist	USP1-UAF1 inh	EPAC1 agonist	ALOX12 inh
Clc1ccc(CON/C=N/c2ncnc3sccc23)cc1	0	0	7.94µM	0	0	?
CC(C)c1ccc(-c2nc3cc(NC(=O)c4cccnc4)ccc3o2)cc1	-	-	-	-	-	39.8µM
CCOC(=O)C1=C(C)N(CC)C(=S)NC1c1ccc(Cl)cc1 (centres undefined)	0	0	0	0	0	?
S=C(NCCCCN(Cc1ccc(Cl)cc1)c1ccc(Br)cn1)NCCCc1cnc[nH]1	0	0	0	-	0	35µM
O=C(O)CNc1ccc(S(=O)(=O)C(F)(F)F)cc1[N+](=O)[O-]	0	0	0	0	0	3.98µM
N#CC(C(=O)CC1CCCCC1)C(=O)Nc1ccccc1Cl (centres undefined)	-	-	-	-	-	0
COCCNc1ncnc2c1cnn2-c1ccc(Cl)cc1	0	0	0	0	0	14µM
O=C(Nc1ccccc1)N[C@H]1[C@H](O)[C@@H](N2CCN(c3ccccc3)CC2)[C@@H]2OC[C@H]1O2	-	-	-	-	-	112µM
CC(C)OCc1ccc(C(=O)Nc2cccc(OC(F)(F)F)c2)cc1	-	-	-	-	-	0
Clc1ccccc1-c1cc(NCc2cccnc2)ncn1	-	-	-	-	-	0
Cc1cccc(C(=O)NC2C(=O)NNC2c2ccc(Cl)cc2)c1 (centres undefined)	0	0	0	0	0	14µM
N#C/C(=C\c1ccc(N2CCOCC2)o1)c1nc2ccccc2[nH]1	0	0	50µM	25µM	63µM	0
O=C(CCl)N1c2ccccc2SCC1c1ccccc1 (centres undefined)	0	0	0	?	0	20µM
COc1ccc(C)cc1NS(=O)(=O)c1cc(-c2c(C)nn3c2NC(=O)CCC3=O)ccc1OC	-	-	-	-	-	0
Cc1cccc(C)c1-n1nnnc1C1(Nc2ccc3c(c2)OCCO3)CCCC1	-	-	-	-	-	0
Cc1cccc2[nH]cc(C(=O)/C(C#N)=C\c3ccc(C#N)cc3)c12	-	-	-	-	-	0
COCCN1CCCN(C(=O)c2ccc(F)c(F)c2)c2ccccc21	-	-	-	-	-	44.7µM
CN(C)CCNC(=O)/C(=C/c1ccc(-c2ccc(Cl)cc2Cl)o1)NC(=O)c1ccccc1	0	0	0	?	0	44.7µM
Cc1cccc(CN2CCCCCNC(=O)CC2c2ccccc2)c1 (centres undefined)	-	-	-	-	-	0
Oc1ccc2ccccc2c1SSc1c(O)ccc2ccccc12	-	-	-	-	-	1.7µM
C[S+](=O)([O-])N1CC2(CCN(Cc3cccc(C(N)=O)c3)C2)Cc2ccccc21 (centres undefined)	-	-	-	-	-	0[6.33 µM]
Oc1ccc(C2(c3ccc(O)cc3)CCCC2)cc1	-	-	-	-	-	35µM
CC(=O)Nc1nc(CC(C)C)cc(-c2ccccc2)c1C#N	0	0	0	0	0	0
COc1ccc(S(=O)(=O)NNc2nc(C)cc(C)n2)cc1Br	0	0	0	0	0	32µM
O=C(c1sc2cc(F)ccc2c1Cl)N1CCN(c2cccc(Cl)c2)CC1	0	0	0	0	0	0
SMILES	EPAC2 antagonist	EPAC1 antagonist	EPAC2 agonist	USP1-UAF1 inh	EPAC1 agonist	ALOX12 inh
Cc1cccc(CSCc2ccc(-c3nc(-c4ccc(Br)cc4)no3)o2)c1	-	-	-	-	-	3.5µM
COc1ccccc1CCC(=O)OCC(=O)Nc1cc(C)nn1-c1ccccc1	0	0	0	0	100µM	0
COC(=O)C1=C(C)N(Cc2ccccc2)C(=O)N[C@H]1c1ccccc1	?	0	0	0	0	0
Cc1cc2oc(=O)cc(CN(C)CCO)c2cc1C	-	-	-	-	-	0
COc1ccc(OC)c(-c2nnc3n2N=C(c2ccc(OC(F)F)c(OCC4CC4)c2)CS3)c1	0	0	0	-	0	0
CSc1ccccc1C(=O)Nc1ccccc1C	0	0	0	0	0	0
O=c1c(N2CCc3ccccc3C2)csc2ccc(Br)cc12	-	-	-	0	-	40µM
Cc1ccc(N2C(=O)CC(N3CCN(c4ccc(F)cc4)CC3)C2=O)c(C)c1 (centres undefined)	0	0	0	0	0	0
CC(C)(C)C(=O)NC(=S)NCc1ccccc1	0	0	0	0	0	40µM
COc1ccc(-c2nc(CN3CCC(CO)CC3)c(C)o2)c2ccccc12	-	-	-	-	-	0

Screens (PubChem)
